Test results taken from a collection of fitness landscapes (doi:10.1126/science.1257360).
The full ranking holds about 140,000 sequences; the median of “enrichment ratio after two sorts for PhoP signalling” is about 0, and the highest 2% start at about 11. This is one part of a sample in which the highest values are shown more often than they occur.

B1: PhoQ; a variant is named by its letters at X, in order, P23837 (parent)
chain: MKKLLRLFFPLSLRVRFLLATAAVVLVLSLAYGMVALIGYSVSFDKTTFRLLRGESNLFYTLAKWENNKLHVELPENIDKQSPTMTLIYDENGQLLWAQRDVPWLMKMIQPDWLKSNGFHEIEADVNDTSLLLSGDHSIQQQLQEVREDDDDAEMTHSVAVNVYPATSRMPKLTIVVVDTIPVELKSSYMVWSWFIYVLSANLLLVIPLLWVAAWWSLRPIEALAKEVRELEEHNRELLNPATTRELTSLVRNLNRLLKSERERYDKYRTTLTDLTHSLKTPLXXLQXXLRSLRSEKMSVSDAEPVMLEQISRISQQIGYYLHRASMRGGTLLSRELHPVAPLLDNLTSALNKVYQRKGVNISLDISPEISFVGEQNDFVEVMGNVLDNACKYCLEFVEISARQTDEHLYIVVEDDGPGIPLSKREVIFDRGQRVDTLRPGQGVGLAVAREITEQYEGKIVAGESMLGGARMEVIFGRQHSAPKDE

Variants of: B1
Assay: enrichment ratio after two sorts for PhoP signalling (ratio (wild type AVST 3.29)); higher = more functional
Conditions: with PhoP (E. coli)

| Variant | enrichment ratio |
| --- | --- |
| TYSH | 1.78 |
| NQDR | ≤ 0.25 |
| LYHC | ≤ 0.25 |
| YVNL | ≤ 0.25 |
| RKNY | ≤ 0.25 |
| MNMF | ≤ 0.25 |
| FCKG | ≤ 0.25 |
| TKNW | ≤ 0.25 |
| TKNH | 11.4 |
| HNNH | ≤ 0.25 |
| ANCC | 0.324 |
| AKCC | 15.2 |
| HKNH | ≤ 0.25 |
| TKCC | 13.1 |
| TKNI | 13.3 |
| MKCC | ≤ 0.25 |
| HKCC | ≤ 0.25 |
| HNCC | ≤ 0.25 |
| HKNI | ≤ 0.25 |
| KKAH | ≤ 0.25 |
| LSQM | ≤ 0.25 |
| NLVR | ≤ 0.25 |
| SGPQ | ≤ 0.25 |
| FWSM | ≤ 0.25 |
| VAFK | ≤ 0.25 |

| Variant | enrichment ratio |
| --- | --- |
| MYIN | ≤ 0.25 |
| EPPF | ≤ 0.25 |
| IMLD | ≤ 0.25 |
| AQCC | 32.6 |
| KKNM | ≤ 0.25 |
| EQCC | ≤ 0.25 |
| NQCC | ≤ 0.25 |
| HKNM | ≤ 0.25 |
| TKNM | 31.9 |
| YTTI | ≤ 0.25 |
| GVTI | 4.7 |
| ITTI | ≤ 0.25 |
| TTTI | 22.1 |
| GTTI | 13.5 |
| TTTA | 5.71 |
| PPTP | ≤ 0.25 |
| GGSI | 12.3 |
| RGSI | ≤ 0.25 |
| TGSI | 19.6 |
| GSSI | 14.1 |
| GQSI | ≤ 0.25 |
| NGSI | ≤ 0.25 |
| GSSK | ≤ 0.25 |
| NISI | ≤ 0.25 |
| GSTG | ≤ 0.25 |

| Variant | enrichment ratio |
| --- | --- |
| MYCI | ≤ 0.25 |
| LDCF | ≤ 0.25 |
| DHSM | ≤ 0.25 |
| YTII | ≤ 0.25 |
| GTII | 13.8 |
| GGII | 1.19 |
| GYII | 0.285 |
| GCII | 18.2 |
| GNII | 8.44 |
| KMAM | ≤ 0.25 |
| KMAN | ≤ 0.25 |
| KMNM | ≤ 0.25 |
| TMAK | 16.1 |
| TMPM | ≤ 0.25 |
| NMAK | ≤ 0.25 |
| TMIM | ≤ 0.25 |
| TMNM | 35 |
| HAAK | ≤ 0.25 |
| TMAM | 26.9 |
| DMAN | ≤ 0.25 |
| TMAN | 18.9 |
| HYTR | ≤ 0.25 |
| LWGW | ≤ 0.25 |
| NTYY | ≤ 0.25 |
| YIFC | ≤ 0.25 |

| Variant | enrichment ratio |
| --- | --- |
| CVCM | ≤ 0.25 |
| TMGM | 3.21 |
| TMTM | 17.1 |
| TMWM | ≤ 0.25 |
| TWYG | ≤ 0.25 |
| FFGF | ≤ 0.25 |
| QGFF | 13.9 |
| QIHF | ≤ 0.25 |
| QGFA | 1.27 |
| QPGF | ≤ 0.25 |
| QEGF | ≤ 0.25 |
| FFFF | ≤ 0.25 |
| QGGF | 18.4 |
| QIGF | 12.5 |
| LRWS | ≤ 0.25 |
| ITEW | ≤ 0.25 |
| ELKD | ≤ 0.25 |
| HCGH | ≤ 0.25 |
| NAPY | ≤ 0.25 |
| CITA | 12.4 |
| CIMV | 12.9 |
| CICV | 0.57 |
| CITI | ≤ 0.25 |
| CIWI | ≤ 0.25 |
| CIFA | ≤ 0.25 |

| Variant | enrichment ratio |
| --- | --- |
| TNDF | ≤ 0.25 |
| YDRL | ≤ 0.25 |
| VIWT | ≤ 0.25 |
| WDYR | ≤ 0.25 |
| GTGM | 6.32 |
| GDCG | ≤ 0.25 |
| RIRE | ≤ 0.25 |
| QSYL | 13.9 |
| QTGM | 12 |
| QTNS | 0.432 |
| QTGD | ≤ 0.25 |
| QTNY | 17.5 |
| KSYL | ≤ 0.25 |
| QTDH | 29.3 |
| QEYL | 1.39 |
| QGDH | ≤ 0.25 |
| QTPM | ≤ 0.25 |
| QTNL | 10.8 |
| QTDS | 8.33 |
| DLEK | ≤ 0.25 |
| IPTS | ≤ 0.25 |
| VIYV | ≤ 0.25 |
| KMFH | ≤ 0.25 |
| KSEQ | ≤ 0.25 |
| TVLM | 0.847 |

| Variant | enrichment ratio |
| --- | --- |
| KYWW | ≤ 0.25 |
| KESK | ≤ 0.25 |
| KVEK | ≤ 0.25 |
| KTHS | 0.436 |
| VEPK | ≤ 0.25 |
| QTYL | 12.8 |
| QTYI | 12.9 |
| QTHF | 3.14 |
| QGWL | 2.29 |
| QGYL | 9.62 |
| QTPA | ≤ 0.25 |
| FDYL | ≤ 0.25 |
| QTWL | 21.9 |
| QTRL | ≤ 0.25 |
| PSTY | ≤ 0.25 |
| DPTW | ≤ 0.25 |
| RMLN | ≤ 0.25 |
| HIRM | ≤ 0.25 |
| KYCT | ≤ 0.25 |
| WLCT | ≤ 0.25 |
| SECT | 24.6 |
| SRCT | ≤ 0.25 |
| SLCT | 19.2 |
| TECT | 5.22 |
| SACT | 14 |

| Variant | enrichment ratio |
| --- | --- |
| PLCT | ≤ 0.25 |
| IACT | ≤ 0.25 |
| HEHS | ≤ 0.25 |
| NPLN | ≤ 0.25 |
| KDNG | ≤ 0.25 |
| TGQY | 5.59 |
| SYEM | ≤ 0.25 |
| LFDK | ≤ 0.25 |
| LFMM | ≤ 0.25 |
| YGQR | ≤ 0.25 |
| GENY | ≤ 0.25 |
| GETA | ≤ 0.25 |
| GEAA | 11.4 |
| GEAS | 9.56 |
| GEYT | 0.289 |
| GEGD | ≤ 0.25 |
| GETT | 16.2 |
| GNTT | 2.98 |
| GEYI | ≤ 0.25 |
| GEAY | 23.4 |
| GEAT | 14.1 |
| GELT | 11.2 |
| MCVP | ≤ 0.25 |
| LYDV | ≤ 0.25 |
| WERP | ≤ 0.25 |

| Variant | enrichment ratio |
| --- | --- |
| FGLD | ≤ 0.25 |
| WHSD | ≤ 0.25 |
| PARG | ≤ 0.25 |
| SKNV | ≤ 0.25 |
| KDFC | ≤ 0.25 |
| ATMV | 9.43 |
| AICG | 8.42 |
| YTTG | ≤ 0.25 |
| ATVG | 6.86 |
| ITCG | ≤ 0.25 |
| ATPI | 8.1 |
| ATTG | 12 |
| ATMG | 16.2 |
| ATCV | 15.4 |
| ATIV | 8.37 |
| ATCG | 16.1 |
| TTTG | 7.1 |
| HMVR | ≤ 0.25 |
| PPPT | ≤ 0.25 |
| HYAC | ≤ 0.25 |
